“And” between values parts separate entries of the source, which are not always exact repeats. Identical values can stand only once. The panel holds about 83,000 compounds, 20% with a hit somewhere; the sample as a whole holds those more often.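 Treatment: one concentration, 48 hours, 96-well format. Scoring: percent growth, with anything below 10 considered active.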 Unmarked numbers belong to inactive results. The source made the active and inactive calls.

This note sets out measurements from PubChem BioAssay (NCI).

Some test systems named below: NCI-H23 lung; NCI-H226 lung; NCI-H322M lung; HOP-62 NSCLC; NCI-H460 lung; HOP-92 NSCLC; NCI-H522 lung; A549/ATCC NSCLC; 786-0 renal; COLO 205 colon; DU-145 prostate; K-562 leukemia; MALME-3M melanoma; MDA-MB-231 breast; RXF 393 renal; SF-268 CNS; SF-295 CNS; SF-539 CNS; UACC-257 melanoma; M14 melanoma.
Assay in all cases: NCI-60 one-dose screen, 48 h (100 = growth as untreated, 0 = no growth, -100 = all killed)
Details in all cases: 10 µM unless noted

Take `c1n[nH]cc1-c1nc2ccc3[nH]ncc3c2c2c1CC1(CC2)COC1`: the growth in the assay on NCI-H23 lung was 62%; with NCI-H226 lung it was 66%; in the assay on NCI-H322M lung, 64%; in the assay with HOP-62 NSCLC, 77.7%; in the assay on NCI-H460 lung, 73.4%; with HOP-92 NSCLC, 92.1%. Moreover, the growth in the assay on NCI-H522 lung is -24.6% (active); in the assay on A549/ATCC NSCLC, 95.9%; with 786-0 renal, 60.6%; in the assay on COLO 205 colon it was 24.6%; in the assay on DU-145 prostate it was 62.7%; in the assay on K-562 leukemia it was 33.9%. In addition, the growth in the assay on MALME-3M melanoma is 29%; in the assay on MDA-MB-231 breast it was 69.5%; with RXF 393 renal, -2.43% (active); in the assay on SF-268 CNS, 63.6%; with SF-295 CNS it was 104%; with SF-539 CNS it was 26.6%. In addition, the figures for the growth in the assay on UACC-257 melanoma and in the assay on M14 melanoma were 66.4% and 31.9%, respectively.
With `COc1cc(C=O)ccc1Oc1nc(Nc2ccc(F)cc2)nc(N(C)C)n1`, the growth in the assay with NCI-H23 lung is 59.8% and 65.8%; in the assay on NCI-H226 lung, 75.4% and 81.6%; in the assay with NCI-H322M lung, 96.5% and 78.9%; in the assay with HOP-62 NSCLC, 90% and 85.7%; with NCI-H460 lung it was 80.2% and 52.3%; with HOP-92 NSCLC, 87.3% and 65.7%. Further, the growth was 88.6% and 82.1% in the assay with NCI-H522 lung; 78.4% and 52% in the assay on 786-0 renal; 110% and 103% in the assay with COLO 205 colon; 90% and 72.7% with DU-145 prostate; 55.6% and 35.2% in the assay with K-562 leukemia; 75.8% and 82.1% in the assay with MALME-3M melanoma. Also, the growth was 90.1% and 76.2% with MDA-MB-231 breast; 91.9% and 64.9% in the assay with RXF 393 renal; 73.2% and 66.9% in the assay with SF-268 CNS; 65.5% and 82.7% with SF-295 CNS; 92.9% and 42.8% in the assay with SF-539 CNS; 57.7% and 102% with UACC-257 melanoma. Moreover, the growth in the assay on M14 melanoma is 93.4% and 65.3%.
As to `O=C(NNC(=O)c1ccc(OCc2nc3ccc(Cl)cc3[nH]2)cc1)Nc1ccc(Cl)c(Cl)c1`, the growth with NCI-H23 lung was 47%; with NCI-H226 lung, 93%; with NCI-H322M lung, 47.6%; in the assay on HOP-62 NSCLC it was 65.4%; in the assay on NCI-H460 lung, 27.5%; in the assay with HOP-92 NSCLC, 62.1%. For the same compound, the growth is 60.4% with NCI-H522 lung; 80.8% with 786-0 renal; 105% in the assay with COLO 205 colon; 73% with DU-145 prostate; 29.6% in the assay with K-562 leukemia; 6.73% (active) in the assay with MALME-3M melanoma. In addition, the growth was 44.1% in the assay on MDA-MB-231 breast; 69.4% in the assay on RXF 393 renal; 85.6% in the assay on SF-268 CNS; 101% in the assay with SF-295 CNS; 43.3% with SF-539 CNS; 95.6% with UACC-257 melanoma. For the same compound, the growth with M14 melanoma was 56.4%.
In the case of `Cn1ncc2c(N)nc(Oc3ccccc3-c3ccccc3)nc21`, the growth in the assay with NCI-H23 lung is 29.6%; in the assay on NCI-H226 lung, 45.2%; with NCI-H322M lung it was 72.2%; with HOP-62 NSCLC, 57.9%; with NCI-H460 lung, 14.5%; in the assay with HOP-92 NSCLC, 62.4%. In addition, the growth is 22.2% in the assay on NCI-H522 lung; 55.9% in the assay with A549/ATCC NSCLC; 52.6% in the assay with 786-0 renal; 33.9% with COLO 205 colon; 73.1% with DU-145 prostate; 6.56% (active) with K-562 leukemia. Also, the growth was 25.7% with MALME-3M melanoma; 43% in the assay with MDA-MB-231 breast; 25% in the assay with RXF 393 renal; 55.6% with SF-268 CNS; 27.2% in the assay on SF-295 CNS; 25.9% in the assay with SF-539 CNS. Further, the growth with UACC-257 melanoma was 63.5%; with M14 melanoma, 13.6%.
For `CS(=O)(=O)Nc1cc(-c2ccc3ncnc(Nc4ccc(OCc5cccnc5)c(Cl)c4)c3c2)cnc1Cl`, the growth in the assay with NCI-H23 lung is -26.9% (active); in the assay with NCI-H226 lung, 23.8%; with NCI-H322M lung, -2.48% (active); with HOP-62 NSCLC it was 24.3%; in the assay with NCI-H460 lung, 35.2%; in the assay with HOP-92 NSCLC, -27.9% (active). Besides, the growth in the assay with NCI-H522 lung was -4.01% (active); in the assay on 786-0 renal, 2.08% (active); in the assay on COLO 205 colon it was -73.5% (active); in the assay on DU-145 prostate it was 16.5%; with K-562 leukemia, 9.57% (active); with MALME-3M melanoma, -34.8% (active). For the same compound, the growth is -57.9% (active) in the assay on MDA-MB-231 breast; 0.962% (active) in the assay with RXF 393 renal; 14.6% in the assay with SF-268 CNS; -14.9% (active) in the assay on SF-295 CNS; -38% (active) in the assay with SF-539 CNS; 1.79% (active) in the assay with UACC-257 melanoma. Also, the growth with M14 melanoma is 2.98% (active).
`CS(=O)(=O)Nc1cncc(-c2ccc3ncnc(NCc4ccccc4)c3c2)c1`: the growth in the assay with NCI-H23 lung is 21.8%; with NCI-H226 lung it was 38.5%; with NCI-H322M lung it was 47.2%; in the assay on HOP-62 NSCLC, 46.5%; in the assay with NCI-H460 lung it was 83.3%; in the assay with HOP-92 NSCLC it was -12.3% (active). Moreover, the growth with NCI-H522 lung was 39.4%; in the assay on A549/ATCC NSCLC, 90.1%; in the assay with 786-0 renal, 55%; with COLO 205 colon, 41.9%; in the assay with DU-145 prostate, 55.2%; in the assay with K-562 leukemia it was 33.6%. The growth with MALME-3M melanoma was 27.8%; with MDA-MB-231 breast it was 40%; in the assay on RXF 393 renal, 35.6%; in the assay on SF-268 CNS, 31.7%; in the assay with SF-295 CNS, 42.8%; in the assay with SF-539 CNS, 23.9%. Further, the figures for the growth in the assay with UACC-257 melanoma and in the assay with M14 melanoma were 74.5% and 49%, respectively.
In the case of `CCCCC[C@@H]1C/C=C(\C)[C@@H](O)C(C)(C)C(=O)[C@@H](C)/C=C(\C)[C@@H]2C[C@H](O)C[C@](O)(CC(=O)O1)O2`, the growth was 31% in the assay with NCI-H23 lung; 14% in the assay on NCI-H226 lung; 82% in the assay with NCI-H322M lung; 68.7% in the assay on HOP-62 NSCLC; 49.6% in the assay with NCI-H460 lung; 60.4% in the assay with HOP-92 NSCLC. For the same compound, the growth in the assay on NCI-H522 lung was 12.5%; with A549/ATCC NSCLC, 36.8%; in the assay with 786-0 renal, 65.8%; in the assay with COLO 205 colon, 37.6%; in the assay on DU-145 prostate, 41.3%; in the assay with K-562 leukemia it was 13.6%. Besides, the growth with MALME-3M melanoma was 34.9%; with MDA-MB-231 breast, 83.4%; with RXF 393 renal, 68%; in the assay with SF-268 CNS, 43.1%; in the assay with SF-295 CNS, 11%; with SF-539 CNS it was 73.8%. Besides, the growth is 1.3% (active) with UACC-257 melanoma and 49.6% in the assay with M14 melanoma.
As for `O=Cc1cncc(-c2ccc3ncnc(N4CCc5cc(F)c(Cl)cc54)c3c2)c1`, the growth in the assay on NCI-H23 lung was 44.6%; with NCI-H226 lung, 10.8%; with NCI-H322M lung it was 0.287% (active); in the assay with HOP-62 NSCLC, 51.9%; with NCI-H460 lung, 25.2%; in the assay on HOP-92 NSCLC it was -4.62% (active). Besides, the growth in the assay with NCI-H522 lung was 59%; with 786-0 renal, 18%; in the assay with COLO 205 colon it was 99.7%; in the assay on DU-145 prostate, 22.5%; with K-562 leukemia, 35.5%; in the assay with MALME-3M melanoma it was 23.7%. Besides, the growth was 28.2% in the assay on MDA-MB-231 breast; -7.23% (active) in the assay with RXF 393 renal; 42.1% in the assay on SF-268 CNS; 19.2% with SF-295 CNS; 25.8% in the assay with SF-539 CNS; 59.1% in the assay on UACC-257 melanoma. Also, the growth in the assay on M14 melanoma is 48.6%.
